Activity calls are given as the source filed them.
Legend:
[1] = anti-His antibody binders, primary screen, artefact control for SMM control protein annotation, biochemical, small-molecule microarray, 635 nm fluorescence (AID 1128); details: anti-His Alexa647 antibody binding, higher = more signal;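 also: score merges feature fluorescence with signal-to-noise for each printed compound spot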
[2] = test system: Human papillomavirus type 1a E7 protein (residues 1-88); test: HPV1a E7 small-molecule binders, primary screen, biochemical, small-molecule microarray, residues 1-88, 635 nm (AID 1129); details: small-molecule microarray binding, fluorescence 635 nm; higher = more signal
[3] = target: Focal adhesion kinase 1 (Homo sapiens) (UniProt Q05397); test: small-molecule microarray binders of FAK, primary screen, biochemical, 635/667 nm fluorescence, BSA, DTT (AID 1130); details: PTK2 binding, 635 nm fluorescence, higher = more signal;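 also: composite of spot emission at 667 nm and signal to noise over triplicate slides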
Focal adhesion kinase 1 (Homo sapiens), sequence (Q05397 whole entry, looked up): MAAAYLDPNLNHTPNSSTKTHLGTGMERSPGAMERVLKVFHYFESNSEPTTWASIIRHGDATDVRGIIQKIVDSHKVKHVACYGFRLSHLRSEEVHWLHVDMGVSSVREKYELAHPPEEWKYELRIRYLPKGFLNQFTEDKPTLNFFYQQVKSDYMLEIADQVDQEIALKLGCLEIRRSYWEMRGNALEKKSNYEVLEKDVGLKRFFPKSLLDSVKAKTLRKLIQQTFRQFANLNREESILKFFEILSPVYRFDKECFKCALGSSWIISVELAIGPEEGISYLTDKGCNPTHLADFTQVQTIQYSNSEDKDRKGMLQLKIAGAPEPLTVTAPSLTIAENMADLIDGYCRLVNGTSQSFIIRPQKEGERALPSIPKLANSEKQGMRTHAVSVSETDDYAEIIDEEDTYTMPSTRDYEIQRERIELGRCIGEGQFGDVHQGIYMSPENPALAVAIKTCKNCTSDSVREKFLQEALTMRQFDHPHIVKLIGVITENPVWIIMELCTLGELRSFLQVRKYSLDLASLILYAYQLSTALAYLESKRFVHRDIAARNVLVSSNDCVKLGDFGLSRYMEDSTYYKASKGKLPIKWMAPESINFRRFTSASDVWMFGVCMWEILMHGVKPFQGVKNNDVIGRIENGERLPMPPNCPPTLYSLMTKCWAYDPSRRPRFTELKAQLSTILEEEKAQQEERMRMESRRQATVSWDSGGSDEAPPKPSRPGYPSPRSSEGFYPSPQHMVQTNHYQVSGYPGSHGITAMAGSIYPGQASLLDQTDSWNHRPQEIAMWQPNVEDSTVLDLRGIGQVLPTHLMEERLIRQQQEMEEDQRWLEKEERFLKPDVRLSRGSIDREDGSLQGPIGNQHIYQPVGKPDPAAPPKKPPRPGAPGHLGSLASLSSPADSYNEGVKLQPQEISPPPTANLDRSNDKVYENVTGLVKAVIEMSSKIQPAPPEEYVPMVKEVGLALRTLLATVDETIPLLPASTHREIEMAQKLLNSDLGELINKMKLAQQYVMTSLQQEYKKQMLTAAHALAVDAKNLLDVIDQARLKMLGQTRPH

[4] = test system: Fibrinogen (Alexa647-labelled); test: fibrinogen binders on compound microarrays, profiling panel, artefact control for SMM control-protein annotation, biochemical, small-molecule microarray, 635/667 nm fluorescence (AID 1131); details: fibrinogen-A647 binding fluorescence, higher = more signal;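 also: z-score merges 667 nm fluorescence with per-spot signal-to-noise over triplicate slides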
[5] = target: Follistatin (Homo sapiens) (UniProt P19883); test: follistatin binders on small-molecule microarrays, primary screen, biochemical, small-molecule microarray, 635/667 nm fluorescence (AID 1132); details: FST binding, 635 nm fluorescence, higher = more signal
Follistatin (Homo sapiens), sequence (P19883 whole entry, looked up): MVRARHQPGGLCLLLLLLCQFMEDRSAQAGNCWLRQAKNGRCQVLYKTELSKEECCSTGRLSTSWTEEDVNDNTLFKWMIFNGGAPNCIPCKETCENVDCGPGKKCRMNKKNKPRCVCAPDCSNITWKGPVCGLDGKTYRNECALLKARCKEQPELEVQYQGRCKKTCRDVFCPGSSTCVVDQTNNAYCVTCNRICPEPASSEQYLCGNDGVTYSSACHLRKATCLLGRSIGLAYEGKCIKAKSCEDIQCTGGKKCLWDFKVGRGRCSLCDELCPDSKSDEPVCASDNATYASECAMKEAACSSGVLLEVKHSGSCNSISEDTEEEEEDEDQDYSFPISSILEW

[6] = target: Fibroblast growth factor 2 (Homo sapiens) (UniProt P09038); test: FGF2 binders on small-molecule microarrays, primary screen, biochemical, small-molecule microarray, 635/667 nm fluorescence (AID 1133); details: small-molecule microarray binding, FGF2, fluorescence 635/667; higher = more signal
Fibroblast growth factor 2 (Homo sapiens), sequence (P09038 whole entry, looked up): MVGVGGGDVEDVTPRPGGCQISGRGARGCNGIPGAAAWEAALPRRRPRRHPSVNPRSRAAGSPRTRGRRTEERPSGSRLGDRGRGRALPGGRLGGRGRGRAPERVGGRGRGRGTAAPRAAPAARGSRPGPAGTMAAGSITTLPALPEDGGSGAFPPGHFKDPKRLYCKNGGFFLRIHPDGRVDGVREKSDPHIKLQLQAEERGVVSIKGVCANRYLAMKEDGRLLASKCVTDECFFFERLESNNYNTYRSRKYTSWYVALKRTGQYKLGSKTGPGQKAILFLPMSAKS

[7] = mitochondrial membrane potential change in A549 cells, profiling panel, cell-based, JC-1 fluorescence, basal, 24 h, 100 nL (AID 1138); details: higher = more signal;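 also: A549 lung adenocarcinoma cells under basal conditions with no added stimulus; test concentration not given here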
[8] = test system: Lefty1; test: Lefty1 binders on small-molecule microarrays, primary screen, biochemical, small-molecule microarray, 635/667 nm fluorescence (AID 1139); details: small-molecule microarray binding, fluorescence 635/667; higher = more signal
[9] = test system: wheat germ agglutinin (Triticum aestivum), Alexa647-labelled; test: wheat germ agglutinin binders on compound microarrays, profiling panel, artefact control for SMM control-protein annotation, biochemical, small-molecule microarray, 635/667 nm fluorescence (AID 1140); details: WGA-A647 binding, 635 nm fluorescence, higher = more signal;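 also: score merges 667 nm feature emission with signal to noise over triplicate slides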
[10] = target: Luciferin 4-monooxygenase (Photinus pyralis) (UniProt P08659); test: firefly luciferase enzyme inhibitors, primary screen, biochemical, luminescence, purified enzyme, 2006 set (AID 1141); details: SteadyGlo luminescence, 30 min; higher = more signal, called active from +8 up or from −8 down unless noted;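 also: cell-free assay with purified firefly luciferase at 100 ng per well in PBS; test concentration not given here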
Luciferin 4-monooxygenase (Photinus pyralis), sequence (P08659 whole entry, looked up): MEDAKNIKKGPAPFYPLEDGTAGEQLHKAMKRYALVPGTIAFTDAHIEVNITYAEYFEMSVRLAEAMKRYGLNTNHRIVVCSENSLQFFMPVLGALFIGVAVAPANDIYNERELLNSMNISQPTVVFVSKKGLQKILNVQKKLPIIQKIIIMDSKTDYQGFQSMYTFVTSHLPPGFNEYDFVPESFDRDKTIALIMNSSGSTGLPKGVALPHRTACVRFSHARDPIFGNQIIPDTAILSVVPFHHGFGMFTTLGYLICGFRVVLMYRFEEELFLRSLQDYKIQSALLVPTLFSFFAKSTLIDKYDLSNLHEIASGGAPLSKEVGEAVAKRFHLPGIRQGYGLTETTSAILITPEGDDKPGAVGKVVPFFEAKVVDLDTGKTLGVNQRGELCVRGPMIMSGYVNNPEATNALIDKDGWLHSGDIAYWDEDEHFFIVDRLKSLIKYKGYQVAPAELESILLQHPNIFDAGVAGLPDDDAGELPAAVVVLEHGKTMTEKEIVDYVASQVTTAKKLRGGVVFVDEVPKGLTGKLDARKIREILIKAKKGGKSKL

Structure (SMILES)	composite z-score [1]	composite z-score [2]	composite z-score [3]	composite z-score [4]	composite z-score [5]	composite z-score [6]	z-score [7]	composite z-score [8]	composite z-score [9]	z-score [10]
CCCc1cc2c(n1Cc1cccc(Cl)c1)C(C)C1CN(C(=O)c3ccccc3)C(C)(C(=O)OC)C21 (stereo not given)	2.37	1.23	1.16	0.989	-0.264	-1.1	1.95	-0.763	1.44	0.566 (inactive)
COC(=O)[C@H]1[C@H](c2ccccc2)C(=O)[C@]2(O)c3ccccc3O[C@@]12c1ccccc1	-0.179	0.382	0.227	0.826	0.402	0.186	0.866	0.266	0.167	-1.9 (inactive)
COC(=O)[C@@]1(Cc2ccc(F)cc2)[C@H]2c3cc(C(=O)N(C)C)[nH]c3C[C@H]2CN1C(=O)c1ccccc1	1.8	0.733	0.745	0.817	-0.252	-0.0573	0.843	-0.855	0.186	-0.0137 [setting not given] (inactive)
C=C(CC1(C(C)NP(=O)(c2ccccc2)c2ccccc2)CC1)c1ccccc1 (stereo not given)	2.95	1.25	0.788	0.94	0.3	-0.34	-0.147	0.0368	0.501	2.67 (inactive)
OCc1ccc(C2=CC(C3CC3)N(Cc3sc4ccccc4c3Cl)CC2)cc1 (stereo not given)	2.28	1.17	0.257	0.483	1.06	0.867	0.941	0.853	0.42	-1.57 (inactive)
CN1CCC(c2ccc(CO)cc2)=CC1C1CC1 (stereo not given)	-0.192	-0.855	0.363	-0.0825	0.231	0.0573	0.319	0.85	-0.0579	-0.866 (inactive)
CCOC(=O)[C@H]1CC=C2C(=O)Oc3ccc(Br)cc3[C@@H]21	0.819	1.27	1.87	0.474	-1.1	-1.3	-0.896	-1.66	-0.0424	0.936 (inactive)
COc1cc2c(cc1O)C(C)N(C)CC2 (stereo not given)	-0.0259	-1.17	-0.45	-0.227	-0.114	0.0683	0.599	-0.692	0.0591	-1.06 (inactive)
CCOC(=O)[C@H]1CC=C2C(=O)Oc3ccccc3[C@@H]21	2.35	-0.268	0.374	-0.192	-0.628	-0.903	-0.955	-0.54	-0.351	1.32 (inactive)
COC(=O)[C@@]1(Cc2ccccc2)[C@H]2c3cc(C(=O)N(C)C)n(C)c3C[C@H]2CN1C(=O)c1ccccc1	1.18	0.898	0.144	0.84	-0.21	0.125	-0.0935	-0.627	0.668	1.59 (inactive)
CCCc1cc2c(n1Cc1ccc(C)cc1)C(C)C1CN(C(=O)c3ccccc3)C(C)(C(=O)OC)C21 (stereo not given)	2.14	1.06	1.29	0.889	0.66	0.578	1.14	-0.544	0.833	-1.17 (inactive)
c1ccc(-c2cc3c(nc2-c2ccccc2)CCNC3)cc1	-0.0778	-0.716	-0.0306	0.357	-0.444	0.0533	0.631	0.0391	0.326	-0.13 (inactive)
CCCc1cc2c(n1CCO)C(C)C1CN(C(=O)c3ccccc3)C(C)(C(=O)OC)C21 (stereo not given)	2.55	1.14	1.42	0.64	-0.315	-0.634	0.9	-0.875	1.25	1.54 (inactive)
COc1cc2c(cc1O)C=[N+](C)CC2	1.02	-0.662	-0.0048	-1.32	0.469	1.17	1.28	0.495	-0.252	-0.556 (inactive)
COC(=O)[C@H]1C(=O)c2ccccc2O[C@@](C(=O)OC)(c2ccccc2)[C@@H]1c1ccccc1	-0.34	-1.34	0.0173	-1.75	-0.245	-0.105	-0.778	-0.0506	-0.738	0.164 (inactive)
C[C@@H]1OC=C2[C@@H](O)[C@H]3O[C@H]3C(=O)[C@]23[C@H]1[C@H]1C2=C([C@@H](O)[C@H]4O[C@H]4C2=O)[C@@H]3O[C@@H]1C	-0.317	-0.556	-0.171	-0.559	0.0982	0.0979	0.774	0.277	-0.351	-0.563 (inactive)

— PubChem BioAssay
